# Hit rate of the full screen: of about 390,000 compounds, about 4,000 (1%) were called active. Roughly 7% stayed inconclusive and do not appear here. This is one part of a sample in which actives are shown more often than they occur. A number with no mark means an inactive call. Calls follow the shape of the dose curve; as a rule, active = well fitted inhibition curve with a large enough effect; inconclusive = small, poorly fitted or top-dose-only effect, or another doubt; inactive = no such curve, though single readings can be large or run the other way.
# Molecular target: DNA polymerase iota (Homo sapiens) (UniProt Q9UNA4)
# Test: qHTS for Inhibitors of Polymerase Iota
# Details: Pol iota fluorescent replication assay, 10 min; series mostly up to 115 µM; activity, negative = inhibition: at the top concentration
# Procedure, shortened: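 Pol iota at 10 nM preincubated 15 min with compounds at room temperature; reaction started with fluorescent substrate, 50 nM final. Fluorescence read kinetically at 0 and 10 min; buffer-only wells as negative control.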
# Potency is read from the fitted curve at half-maximal effect.
# Chain of DNA polymerase iota (Homo sapiens) (Q9UNA4 whole entry, looked up): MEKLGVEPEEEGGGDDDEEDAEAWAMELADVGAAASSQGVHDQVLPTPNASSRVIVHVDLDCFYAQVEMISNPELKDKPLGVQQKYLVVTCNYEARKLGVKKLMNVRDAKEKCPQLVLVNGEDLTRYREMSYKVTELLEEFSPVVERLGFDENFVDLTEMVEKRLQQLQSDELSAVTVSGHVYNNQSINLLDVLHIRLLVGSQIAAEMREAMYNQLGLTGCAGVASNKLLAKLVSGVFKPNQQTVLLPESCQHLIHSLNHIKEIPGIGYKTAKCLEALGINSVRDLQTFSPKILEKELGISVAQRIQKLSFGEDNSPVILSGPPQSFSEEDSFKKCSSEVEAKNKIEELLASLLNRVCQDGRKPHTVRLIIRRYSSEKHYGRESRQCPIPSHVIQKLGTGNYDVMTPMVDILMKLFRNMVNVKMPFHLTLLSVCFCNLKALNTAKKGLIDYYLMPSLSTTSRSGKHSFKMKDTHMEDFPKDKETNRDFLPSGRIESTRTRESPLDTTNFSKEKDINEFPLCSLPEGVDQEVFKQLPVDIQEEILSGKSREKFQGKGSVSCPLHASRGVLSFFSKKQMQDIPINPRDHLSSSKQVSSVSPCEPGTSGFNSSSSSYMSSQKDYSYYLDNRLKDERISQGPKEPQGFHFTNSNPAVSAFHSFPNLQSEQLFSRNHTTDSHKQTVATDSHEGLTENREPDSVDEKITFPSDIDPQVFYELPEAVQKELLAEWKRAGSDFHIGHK
Compound,"activity, negative = inhibition",Potency
Cc1c(NC(=O)Cc2ccccc2)cccc1-c1nc2cccnc2s1,11.6%,
Oc1ccc(N=Cc2sc3ccccc3c2Cl)cc1,,8.91 µM (active)
CC1(C)C=Cc2c(ccc(C(=O)/C=C/c3ccccc3)c2O)O1,-5.38%,
Cc1ccc(NC(=O)c2nc(S(=O)(=O)Cc3cccc(C)c3)ncc2Cl)cc1,-13.9%,
CCOc1ccc(-n2nc3ccc(NC(=O)c4ccc(OC)c(Cl)c4)cc3n2)cc1,23.2%,
O=C1CCC[C@@H]2C[C@@]3(C[C@@H]4CCN1[C@H]24)Nc1ccccc1NC3=NCc1ccccc1,114%,
COc1ccc(Cl)cc1-n1c(CCC(=O)O)ccc1-c1ccc(C)cc1,-8.96%,
O=C1Nc2ccc([N+](=O)[O-])cc2C1=Nc1cccc(CO)c1,,7.94 µM (active)
CCc1ccccc1NC(=O)Cn1c(=O)n(-c2cccc(C)c2)c(=O)c2c1c1cc(OC)ccc1n2C,13.1%,
CCCN1C(=O)C(NS(=O)(=O)c2ccc(N)cc2)(C(F)(F)F)C(C(=O)OC)=C1C (stereo not drawn),21.5%,
CCN(CC)c1cc(NC2CCCCC2)c2c3c(onc13)-c1ccccc1C2=O,36%,
Cc1cccc(N(C(=O)Cc2cccs2)C(C(=O)NCc2ccco2)c2ccncc2)c1 (stereo not drawn),3.72%,
COc1ccc(CCNC2=C(Cl)C(=O)N(Cc3ccccc3)C2=O)cc1OC,-22.1%,
O=C(N/N=C/c1ccco1)c1ccc(C(=O)N/N=C/c2ccco2)o1,,50.1 µM (active)
O=C(Nc1ccc(S(=O)(=O)N2CCC(c3nc4ccccc4s3)CC2)cc1)c1ccccc1F,19.1%,
CC(C)(C(=O)NO)c1ccccc1,22.6%,
Cc1ccc(CSc2nc3ccsc3c(=O)n2CCC(C)C)cc1,10.2%,
O=C(O)C1CCN(c2ccc([N+](=O)[O-])cc2[N+](=O)[O-])CC1,,20 µM (active)
O=C(NCCS(=O)(=O)N1CCN(c2ccc(F)cc2)CC1)c1ccccc1Br,34.6%,
CCCN1CCN(CCCNC(=O)c2cnn(-c3ccc(C)cc3)c2-n2cccc2)CC1,15%,
COc1cc(NC(=O)c2nc3ccccc3nc2C)cc(OC)c1OC,33.3%,
Cc1cc(C)cc(NS(=O)(=O)c2cc3c(cc2C)NC(=O)CO3)c1,2.58%,
CC(C)c1ccc2c(c1)c(SC(C)(C)C)c(CC(C)(C)C(=O)O)n2Cc1ccc(Cl)cc1,,28.2 µM (active)
CCOc1ccc(OCC)c(NC(=O)CN(c2ccc(C)cc2)S(=O)(=O)c2c(C)n[nH]c2C)c1,9.87%,
CCc1c(C)sc(NC(=O)C2c3ccccc3Oc3ccccc32)c1C(=O)OC(C)C,-4.88%,
O=C1C2C3C=CC(C4CC34)C2C(=O)N1/N=C/c1ccc(-c2ccccc2[N+](=O)[O-])o1 (stereo not drawn),-5.9%,
CCN1CCN(CCCNC(=O)c2cnn(-c3ccc(C)cc3C)c2C2CCN(C(=O)OC(C)(C)C)CC2)CC1,28.9%,
CCc1ccc2ncc3c(-c4ccc(C)cc4)nn(CC(=O)NCc4ccccc4)c3c2c1,-9.65%,

# Reference: PubChem BioAssay AID588590 (National Center for Advancing Translational Sciences (NCATS), 2011)
